Screening results as filed in PubChem BioAssay.
Rows were chosen to be rich in hits. Some 28% of all compounds tested hit in one or more screens of this group.
CYP2C19 inh = blocks human cytochrome P450 2C19. inhibition, % at 5 µM. CYP2C19 Supersomes, luciferin-H EGE luminescence, 30 min. actives 21% (n = 96,000). P33261;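 active means CYP2C19 inhibition above a set limit at 5 µM in the primary screen, cut at about 50% in these data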;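 further: plate controls were negative control wells for no effect and 2.5 mM tranylcypromine positive control for full effect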
Target sequence (P33261 whole entry, looked up): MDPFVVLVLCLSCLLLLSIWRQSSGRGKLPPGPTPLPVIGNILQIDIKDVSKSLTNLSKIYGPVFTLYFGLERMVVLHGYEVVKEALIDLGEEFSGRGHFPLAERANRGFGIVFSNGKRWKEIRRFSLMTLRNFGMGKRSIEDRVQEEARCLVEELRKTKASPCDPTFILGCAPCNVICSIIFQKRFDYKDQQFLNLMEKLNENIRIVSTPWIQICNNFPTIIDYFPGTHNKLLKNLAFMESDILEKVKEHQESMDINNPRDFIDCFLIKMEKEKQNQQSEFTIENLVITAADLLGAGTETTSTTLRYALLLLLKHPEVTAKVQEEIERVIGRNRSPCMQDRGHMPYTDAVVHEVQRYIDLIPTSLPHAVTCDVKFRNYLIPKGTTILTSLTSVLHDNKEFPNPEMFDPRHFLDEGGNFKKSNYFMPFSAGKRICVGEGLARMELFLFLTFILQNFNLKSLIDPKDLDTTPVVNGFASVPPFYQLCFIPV
CYP2C19 act = increases human CYP2C19 enzyme activity; 96,000 tested, under 10 active; P33261; activation factor at 5 µM; recombinant CYP2C19, luciferin-H EGE luminescence; active compounds read high; 0 = fully inhibited enzyme, 1 = untreated enzyme; AID 1025;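 active means activation factor of at least 2 at 5 µM in the primary screen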;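 further: 0 = wells with 2.5 mM tranylcypromine and 1 = vehicle-only wells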
CYP2C9 inhib = human CYP2C9 inhibition | inhibition, % at 5 µM | AID 777 | CYP2C9 Supersomes, luciferin-H conversion, luminescence | P11712 | actives 20% (n = 96,000);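 active means blocking of liver enzyme CYP2C9 beyond about 50% at 5 µM, limit read from the data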
PLK1 inh = PLK1 (human) kinase inhibition; P53350; recombinant PLK1 kinase, TR-FRET peptide phosphorylation; inhibition, % at 10 µM; actives 0.53% (n = 97,000); AID 619;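 active means inhibition of 50% or more in the single-concentration screen; inactive means inhibition below 50%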;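 further: 0% = DMSO max control and 100% = H-89 dihydrochloride min control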
CYP2C9 act = activators of human CYP2C9; AID 1024; P11712; actives 1.4% (n = 96,000); recombinant CYP2C9, luciferin-H conversion, luminescence; active compounds read high; factor 1 = untreated enzyme, 0 = blocked; activation factor at 5 µM;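 active means activation factor of 2 or more for CYP2C9 at a 5 µM dose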;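 further: 0 = sulfaphenazole-blocked wells and 1 = vehicle-only wells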
Plk1 PBD FP = Plk1 (human) PBD binding inhibition. actives 0.13% (n = 97,000). Plk1 PBD phosphopeptide binding, fluorescence polarization. inhibition, %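 (tested at about 20 µM)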; in the data active means inhibition above about 34%, passing the limit was not always enough
Starred values were filed as active, the others as inactive; · = no result given.

SMILES	CYP2C19 inh	CYP2C19 act	CYP2C9 inhib	PLK1 inh	CYP2C9 act	Plk1 PBD FP
COc1ccc(OC)c2[nH]c(=O)c(CCNC(=O)C3CCCCC3)cc12	31.0	0.7	-143.6	-5.4	2.4*	-20.9
FC(F)(F)c1nc(-c2cccs2)ncc1-c1nnnn1-c1ccc(Cl)cc1	-3.2	1	52.3*	-5.4	0.5	3.2
C=CCn1cnc2scc(-c3ccc(CC)cc3)c2c1=O	92.7*	0.1	52.8*	19.7	0.5	-30.4
O=C1c2ccccc2CC1Sc1nnc(-c2ccncc2)o1 (configuration not stated)	95.8*	0	87.2*	-0.3	0.1	-35.5
Cc1cc(N)n(-c2ncnc3scc(-c4ccccc4)c23)n1	9.8	0.9	16.6	0.9	0.8	-2.1
CCn1c(N)c(C(=O)NCc2ccc3c(c2)OCO3)sc1=S	51.0*	0.5	63.0*	1.3	0.4	0.3
Cc1ccc(-n2nnnc2SCC(=O)c2cc(C)n(-c3cc(C)on3)c2C)cc1	49.2	0.5	-25.0	0.2	1.3	5.0
Cc1c(NC(=O)CSc2nnc3sc4ccccc4n23)c(=O)n(-c2ccccc2)n1C	1.6	1	21.9	-5.5	0.8	-14.8
O=C(CN(CC1CCCO1)C(=O)CCC(=O)Nc1nccs1)NCc1ccccc1 (configuration not stated)	·	·	·	6.8	·	-4.6
Cn1c(N2CCOCC2)nc(-c2ccccc2)c1-c1ccccc1	6.2	0.9	-98.0	-6.2	2*	8.0
Nc1nnc(SCC(=O)N2CCc3ccccc32)n1-c1ccccc1	-17.5	1.2	-34.4	-7.6	1.3	-3.0
c1ccc(-c2oc3ncnc(NCCCn4ccnc4)c3c2-c2ccccc2)cc1	98.5*	0	99.1*	19.2	0	-16.4
O=C(NC1CC1)c1ccc(CS(=O)(=O)c2c(Cl)cccc2Cl)o1	2.4	1	-42.3	6.1	1.4	18.3
Cc1nc2c(cnn2-c2ccccc2Cl)c(=O)n1-c1ccc(C(C)C)cc1	18.2	0.8	-21.8	3.7	1.2	12.4
CCCCCC(=O)NNC(=O)c1ccc(-c2ccccc2)cc1	-15.8	1.2	-27.6	-6.7	1.3	-7.0
CCn1c(SC(C)C)nnc1-c1c[nH]c2ccccc12	80.8*	0.2	9.3	64.7*	0.9	-8.9
CCOC(=O)c1c(NC(=O)C(F)(OC)C(F)(F)F)sc2c1CCN(C)C2 (configuration not stated)	33.5	0.7	9.5	-12.4	0.9	-4.2
COc1ccc(CN2CCc3ccccc3C2)c(OC)c1OC	61.2*	0.4	2.9	-7.0	1	-8.2
CCOC(=O)c1sc2ncnc(NCC(c3cccs3)N(C)C)c2c1C (configuration not stated)	57.8*	0.4	8.8	9.3	0.9	12.1
Cn1nc(-c2ccc(OCC(=O)NCC3CCCO3)cc2)c2ccccc2c1=O (configuration not stated)	45.7	0.5	54.5*	-7.6	0.5	20.4
CC1(C)C(=O)Nc2ccccc2N1C(=O)COc1ncnc2c(Cl)cc(Cl)cc12	77.3*	0.2	49.2	-11.4	0.5	3.0
CCc1c(C)nc2ncnn2c1NCCc1ccc(OC)cc1	63.2*	0.4	85.1*	2.8	0.1	-13.6
O=C(CNCC1CCCO1)N1CCCc2ccccc21 (configuration not stated)	-16.3	1.2	-13.6	0.3	1.1	6.9
O=C(CS(=O)(=O)c1cccc(C(F)(F)F)c1)Nc1ccccc1Cl	60.2*	0.4	-86.7	-6.5	1.9	-3.9
O=C(c1c(F)cccc1F)N1CCN(c2cccc(C(F)(F)F)c2)CC1	94.3*	0.1	80.4*	·	0.2	·
SMILES	CYP2C19 inh	CYP2C19 act	CYP2C9 inhib	PLK1 inh	CYP2C9 act	Plk1 PBD FP
Cc1cc(NC(=O)c2cc(C(C)C)on2)no1	9.2	0.9	-22.6	-3.5	1.2	9.6
CCOC(=O)C1CCCN(C(=O)C2CCN(S(=O)(=O)c3cnc[nH]3)CC2)C1 (configuration not stated)	-2.5	1	86.8*	·	0.1	·
CCCc1cc(C(=O)N/N=C/c2ccc(CC)s2)c2ccccc2n1	-5.8	1.1	65.0*	-19.1	0.3	-27.9
CCN1C(=O)/C(=C/N(C(C)=O)c2ccccc2)N(c2ccccc2)C1=S	62.8*	0.4	95.4*	-23.4	0	-29.5
C=CCn1c(NCc2ccccc2)nc2ccccc21	35.1	0.6	-1.2	-13.6	1	8.7
COC(=O)c1ccccc1CON1C(=O)C(C)(C)N(OCc2ccccc2C(=O)OC)C(=O)C1(C)C	26.8	0.7	25.8	-8.2	0.7	-0.9
CC(OC(=O)C1=COCCO1)C(=O)Nc1ccc(Oc2ccccc2)cc1 (configuration not stated)	31.8	0.7	18.8	-10.9	0.8	2.2
CCn1c(SCc2ccc(OC)cc2)nnc1-c1ccncc1	92.2*	0.1	11.6	-11.4	0.9	7.6
Cc1nn(Cc2ccccc2Cl)c(C)c1C(=O)N1CCN(c2ccccc2)CC1	61.6*	0.4	71.9*	-10.4	0.3	12.7
CS(=O)(=O)N(CC(=O)NCC1CCCO1)c1ccc(F)c(Cl)c1 (configuration not stated)	60.0*	0.4	3.6	-9.6	1	11.1
CCOC(=O)C1=C(NC(=O)c2ccc(Br)o2)Nc2ccccc2N=C1	13.0	0.9	60.0*	-10.0	0.4	-7.7
O=C(Cn1c(NCCO)nc2ccccc21)c1ccc(Cl)cc1	7.7	0.9	4.7	-6.2	1	2.1
COc1ccc(C/C(N)=N/OC(=O)C(c2ccccc2)c2ccccc2)cc1OC	2.1	1	15.6	-6.1	0.8	11.2
COc1ccc(OC)c(CCNC(=O)CC2Oc3ccc(C)cc3NC2=O)c1 (configuration not stated)	21.0	0.8	15.7	-3.2	0.8	-0.3
Cn1c(COc2ccccc2)nnc1SCCN1CCOCC1	-6.9	1.1	-9.3	-10.0	1.1	37.6
CCCCc1c(O)nc(SCC(=O)NC(C)(C)C)n(-c2ccccc2C)c1=O	23.8	0.8	-27.5	-7.7	1.3	-4.3
O=C(CN(CC1CCCO1)S(=O)(=O)c1ccc(S(=O)(=O)NCC2CCCO2)cc1)Nc1ccccc1 (configuration not stated)	38.7	0.6	90.4*	-3.6	0.1	11.8
CC(C)(C)OC(=O)NCCc1nnc(SCc2c(Cl)cccc2Cl)o1	91.6*	0.1	72.4*	-12.7	0.3	-23.9
CC(NC(=O)c1ccco1)C(=O)N1CCc2ccccc2C1 (configuration not stated)	28.3	0.7	-4.0	-11.8	1	6.8
O=C(Nc1nccs1)c1cccc(S(=O)(=O)N2CCCCC2)c1	93.9*	0.1	68.4*	-7.7	0.3	1.1
COc1ccc(CCNC(=O)c2nnn(-c3cccc(C)c3)c2N)cc1OC	8.0	0.9	68.0*	-2.6	0.3	-2.8
COc1ccc(CCC(=O)Nc2cc(Cl)ccc2OC)cc1	100.3*	0	15.2	-3.0	0.8	-5.1
Cc1ccc(C)c(C(=O)N(Cc2nc(-c3ccc(Cl)cc3)no2)C(C)C)c1	83.1*	0.2	88.2*	-2.6	0.1	-21.2
COc1ccc(N(CC(=O)Nc2ccc(C)cn2)S(=O)(=O)c2c(C)nn(C)c2C)cc1	85.5*	0.1	83.7*	-6.4	0.2	-7.5
CCOC(=O)Cc1csc(NC(=O)CCCCCN2C(=O)c3cccc4cccc(c34)C2=O)n1	·	·	·	-11.7	·	17.6
